Compound activity (PubChem BioAssay)
USP7 inh: human USP7 deubiquitinase inhibition | purified USP7, Ub-rhodamine cleavage fluorescence | inhibition, % at 20 µM | 47,000 tested, 0.3% active | AID 1645854
Target sequence (Q93009 whole entry, looked up): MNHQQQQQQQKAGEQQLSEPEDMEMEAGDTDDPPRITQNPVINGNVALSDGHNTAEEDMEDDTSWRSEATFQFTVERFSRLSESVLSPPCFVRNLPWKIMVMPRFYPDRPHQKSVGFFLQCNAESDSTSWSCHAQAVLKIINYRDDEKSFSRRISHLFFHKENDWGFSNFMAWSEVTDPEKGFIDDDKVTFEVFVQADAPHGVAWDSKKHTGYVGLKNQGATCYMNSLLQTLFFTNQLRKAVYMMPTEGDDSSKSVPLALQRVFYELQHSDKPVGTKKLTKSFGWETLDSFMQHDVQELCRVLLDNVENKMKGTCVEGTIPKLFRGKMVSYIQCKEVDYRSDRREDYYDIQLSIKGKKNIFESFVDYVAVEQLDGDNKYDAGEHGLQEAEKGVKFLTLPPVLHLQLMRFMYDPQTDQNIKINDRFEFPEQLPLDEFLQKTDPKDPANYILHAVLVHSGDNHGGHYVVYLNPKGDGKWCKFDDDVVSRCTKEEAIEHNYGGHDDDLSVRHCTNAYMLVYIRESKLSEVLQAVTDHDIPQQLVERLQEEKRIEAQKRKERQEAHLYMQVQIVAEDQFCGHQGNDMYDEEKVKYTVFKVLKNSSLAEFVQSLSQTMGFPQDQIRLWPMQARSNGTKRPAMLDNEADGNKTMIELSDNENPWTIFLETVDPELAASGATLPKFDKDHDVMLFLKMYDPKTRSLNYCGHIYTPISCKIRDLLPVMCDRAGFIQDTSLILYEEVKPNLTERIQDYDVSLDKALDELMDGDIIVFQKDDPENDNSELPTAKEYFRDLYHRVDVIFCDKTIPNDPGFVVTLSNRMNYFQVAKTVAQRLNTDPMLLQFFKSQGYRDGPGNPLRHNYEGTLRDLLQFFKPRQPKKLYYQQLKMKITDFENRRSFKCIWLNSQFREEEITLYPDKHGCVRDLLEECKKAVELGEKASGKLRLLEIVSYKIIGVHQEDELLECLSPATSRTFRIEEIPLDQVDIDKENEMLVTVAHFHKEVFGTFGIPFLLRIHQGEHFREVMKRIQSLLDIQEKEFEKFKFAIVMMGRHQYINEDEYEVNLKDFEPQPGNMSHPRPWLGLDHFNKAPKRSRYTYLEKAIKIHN
USP17 inh: human USP17-like deubiquitinase inhibition | purified USP17, Ub-rhodamine cleavage fluorescence, 3 h | inhibition, % at 50 µM | 47,000 tested, 6.5% active | AID 1645855
USP8 block: human USP8 deubiquitinase inhibition | P40818 | purified USP8, Ub-rhodamine cleavage fluorescence, 30 min | inhibition, % at 20 µM | 47,000 tested, 4.2% active | AID 1645853
USP28 block: human USP28 deubiquitinase inhibition. Q96RU2. purified USP28, Ub-rhodamine cleavage fluorescence, 30 min. inhibition, % at 25 µM. 47,000 tested, 3% active. AID 1645857
USP30 block: human USP30 deubiquitinase inhibition. inhibition, % at 25 µM. 47,000 tested, 5.3% active. Q70CQ3. purified USP30, Ub-rhodamine cleavage fluorescence
USP10 block: inhibitors of human USP10 deubiquitinase; inhibition, % at 20 µM; Q14694; purified USP10, Ub-rhodamine fluorescence, 60 min; 47,000 tested, 1.1% active
An asterisk follows results filed as active; . = not tested or not shown. In the library only some 13% were active in any assay of this set; here they are far more common. Cut-off read from the data, not from the text of the source: active = inhibition above about 30%; inactive = the rest.

SMILES	USP7 inh	USP17 inh	USP8 block	USP28 block	USP30 block	USP10 block
Cc1ccc(CSc2nc3c(c(N4CC(C)OC(C)C4)n2)CCCC3)cc1 (centres undefined)	4	-6	-1	-15	-3	0
Cc1ccc(C(=O)NCCC(c2ccccc2)c2ccccc2)o1	9	26	-7	31*	20	7
COc1ccccc1C1=NS(=O)(=O)N(C)C(C(=O)NCc2ccccc2)=C1	1	4	-25	-3	1	0
COc1ccc(C(=O)Nc2cnc(-c3ccccc3)nc2)cc1	2	38*	92*	-10	-17	10
COc1cnc(-c2ccccn2)nc1Sc1cccc(C(F)(F)F)c1	-22	-25	-240	2	18	-4
COC(=O)c1ccccc1NC(=O)CSc1nc(C)nc2c1oc1ccccc12	2	45*	4	-6	8	2
CC(C)C(=O)N1c2ncnn2C(c2ccccc2)CC1c1ccccc1 (centres undefined)	.	1	7	0	15	3
CCCn1c(=O)c2sccc2n2c(CCC(=O)NC3CC3)nnc12	6	21	23	5	14	0
CC1=C(C(=O)Nc2ccccc2C)C(c2ccc(OCc3ccccc3F)cc2)n2ncnc2N1 (centres undefined)	0	62*	13	5	19	5
CCOC(=O)c1ccc(Oc2sccc2[N+](=O)[O-])cc1	85*	-4	-126	5	-18	4
COC[C@@H]1C[C@@]1(CN1CCN(S(=O)(=O)c2ccccn2)CC1)c1ccccc1	6	4	0	4	16	-2
CCN1C(=O)c2cccnc2Sc2cc(NC(=O)CCc3ccc(OC)cc3)ccc21	-50	-11	-2	12	-78	-10
COc1ccc(C(CNC(=O)Cn2c(=O)cnc3ccccc32)N2CCCC2)cc1 (centres undefined)	4	4	17	0	-1	-2
O=C(COc1ccc(Cl)cc1)Nc1ccc2c(c1)CCC(=O)N2Cc1ccccc1	8	3	12	3	11	7
Cc1ccccc1Cn1c(=O)c(C#N)c2n(c1=O)CCC2	-19	0	7	-4	-47	-2
O=C(CSc1nnc(-c2ccncc2)n1Cc1ccccc1)NC(=O)c1ccccc1	-8	-5	15	-14	-33	-3
COc1cc2c(=O)n(CCC(=O)NCC3CCCO3)c(=O)n(CC(=O)Nc3cccc(Cl)c3)c2cc1OC (centres undefined)	-6	13	-6	2	16	-4
CC(=O)c1ccc(N2C(=O)[C@H]3Cc4c([nH]c5ccccc45)CN3C2=O)cc1	4	44*	28	7	10	19
CC(=O)N[C@@H]1CC[C@H](O)[C@@H](N2CCN(c3ccccc3)CC2)[C@@H]1O	0	-3	-9	-7	3	0
CCCCC(=O)Nc1c(-c2ccc3c(c2)OCO3)c(=O)c2ccccc2n1C	0	-5	-16	-4	3	-2
O=C(NCc1ccc(Cl)cc1)C1(c2ccc(Cl)cc2)CCCC1	-122	8	11	9	29	7
CCOC(=O)Cc1c(C)nc2c(-c3ccccc3)c(C)nn2c1C	-19	-1	5	-1	-18	-2
O=C(NCCc1c[nH]c2ccc(F)cc12)c1cn2cc(Cl)ccc2n1	0	24	-1	6	-24	1
O=C(CSc1nnc(-c2cccc(Cl)c2)o1)N1CCCc2ccccc21	2	23	20	23	32*	6
COc1ccccc1NS(=O)(=O)c1cccc(NC(=O)CCc2nc3ccccc3s2)c1	7	61*	23	25	-125	-1
SMILES	USP7 inh	USP17 inh	USP8 block	USP28 block	USP30 block	USP10 block
Cc1nn(C)c2c1[C@@H](c1ccc(F)c(Br)c1)[C@H](NC(=O)c1ccccc1)C(=O)N2	-11	-11	-20	71*	-29	0
COc1ccc(-c2cc3n(C)c(C)c(CCC(=O)NCc4ccc(F)cc4)c(=O)n3n2)cc1	2	66*	6	17	54*	-1
COc1ccc(OC)c(NC(=O)c2cnc(NCc3ccccc3F)nc2C)c1	-15	2	33*	-2	-10	-2
COc1ccc(C(C)=O)cc1COC(=O)c1ccccc1OCc1ccc(Cl)cc1Cl	3	5	-1	.	.	2
Cc1nc(SCc2ccccc2C)c2oc3ccccc3c2n1	4	60*	6	.	.	2
O=C(NCc1ccccc1Cl)c1c(O)c2ccccc2[nH]c1=O	10	13	23	13	14	12
COc1ccc(C(=O)CSc2nnc(-c3cccnc3)n2-c2ccccc2)cc1	-84	42*	8	0	52*	1
COC(=O)c1cccc(Nc2cc(C)nc3nc(-c4cccnc4)nn23)c1	5	13	-7	13	20	5
Cc1cc2cc(CNc3ncnc4c3nnn4C)ccc2[nH]1	-6	49*	10	-22	-104	-11
O=C(c1cc(-c2ccncc2)n[nH]1)N1CCN(C(=O)C2CCCCC2)CC1	2	2	5	-2	10	1
O=C(c1cc2c(s1)CN(C1CC1)C2)N1CCN(c2ccccn2)CC1	-62	40*	10	2	5	3
CCn1c(=O)c(CCC(=O)NCc2ccccc2F)nc2c(C)nn(-c3ccccc3)c21	0	-19	-14	-10	-31	-4
CC(C)N(C(=O)Cn1ncc2cccn2c1=O)C(C)C	0	-11	-80	-20	-22	-2
Cc1cc(-c2ccnc3c(C#N)cnn23)c(C)s1	.	67*	4	4	-5	0
CCc1ccc(S(=O)(=O)c2cn(CC(=O)Nc3ccccc3)c3ccccc3c2=O)cc1	23	-26	77*	-18	-58	46*
CC(C)CCNC(=O)CSc1nc(-c2cccc(Cl)c2)nc2cc(=O)[nH]n12	15	42*	19	18	25	25
Cc1ccc(NC(=O)c2cccc(-c3nc(-c4ccccc4)no3)c2)nc1	4	35*	4	19	26	0
COC(=O)CNC(=O)c1cnc(Nc2ccccc2OC)c2ccccc12	-1	31*	16	9	-15	0
COc1ccccc1CNc1nc(-c2nnc(-c3ccccc3)o2)nc2ccccc12	13	38*	36*	3	44*	7
O=C(COc1ccc(Cl)cc1)N1CCc2[nH]nc(-c3ccc(Cl)cc3)c2C1	-30	23	21	20	33*	4
